Experimental data taken from PubChem BioAssay (EPA / NIEHS).
Active and inactive are the calls of the source. Rule for the calls: active = hit-call score of the fitted dose curve at least 0.9, where 1 is the maximum; inactive = score below 0.9.

Experiments:
[1] = target: Bile acid receptor (Homo sapiens) (UniProt Q96RI1); assay: ATG_IR1_CIS: Attagene CIS-FACTORIAL HepG2 Assay for human Nuclear Receptor Subfamily 1 Group H Member 4 (NR1H4), IR1 submotif (AID 2282946); conditions: IR1 reporter transcription, actives raise or lower the signal
Procedure, shortened: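 HepG2 cells transiently transfected with multiplexed cis-element reporter units read endogenous transcription factor activity. After 24 h compound exposure, reporter mRNA was quantified by RT-PCR, fluorescent labelling, HpaI digestion and capillary electrophoresis; bidirectional fitting versus DMSO baseline.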

[2] = ATG_GRE_CIS: Attagene CIS-FACTORIAL HepG2 Assay for human Glucocorticoid Response Elements (GRE) (AID 2282947); conditions: HepG2 GRE cis-reporter, Attagene multiplex mRNA; actives raise or lower the signal
Procedure, shortened: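 Multiplexed cis-reporter mRNA induction, HepG2, 24 h post-dose. RT-PCR, FAM-labelled, HpaI-digested amplicons by CE. Bidirectional fit vs DMSO.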

[3] = ATG_ISRE_CIS: Attagene CIS-FACTORIAL HepG2 Assay for human Interferon Regulatory Factor 1 (IRF1) binding to an Interferon-Stimulated Response Element (ISRE) (AID 2282948); conditions: HepG2 ISRE cis-reporter (Attagene), mRNA transcription readout; actives raise or lower the signal
Procedure, shortened: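 Multiplexed mRNA reporter readout in human liver HepG2 cells: cis-element-driven reporters transfected, compound added for 24 h, transcripts amplified, fluorescently labelled and sized by capillary electrophoresis; curve fitting bidirectional against DMSO.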

[4] = ATG_M_32_CIS: Attagene CIS-FACTORIAL HepG2 Assay for M32 Transcription Factor (Internal Marker) (AID 2282949); conditions: HepG2 Attagene cis-factorial M32 reporter, mRNA; actives raise or lower the signal;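 note: background control marker of the multiplexed CIS panel rather than a real target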
Procedure, shortened: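 Transient MRTU transfection of HepG2; 24 h compound treatment; TriZol RNA, oligo(dT) RT, reporter PCR, 6-FAM primer extension, HpaI cut, CE. Gain/loss of signal vs DMSO.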

[5] = ATG_M_06_CIS: Attagene CIS-FACTORIAL HepG2 Assay for M06 Transcription Factor (Internal Marker) (AID 2282950); conditions: HepG2 Attagene CIS-FACTORIAL M06 internal marker reporter; actives raise or lower the signal
Procedure, shortened: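 Steps: transfect HepG2 with multiplexed cis-element reporter constructs; dose chemical 24 h; extract RNA with DNase treatment; reverse-transcribe, PCR-amplify, 6-FAM label, HpaI digest; separate fragments by capillary electrophoresis. Activity fitted both directions versus DMSO.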

[6] = target: Hypoxia-inducible factor 1-alpha (Homo sapiens) (UniProt Q16665); assay: ATG_HIF1a_CIS: Attagene CIS-FACTORIAL HepG2 Assay for human Hypoxia Inducible Factor 1 (HIF1A) (AID 2282951); conditions: HepG2 Attagene cis-factorial HIF1a reporter transcription; actives raise or lower the signal
Procedure, shortened: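 Measures endogenous transcription-factor activity through cis-regulated reporter mRNA in HepG2. Cells dosed 24 h; transcripts quantified by RT-PCR with 6-FAM-labelled products separated by capillary electrophoresis; DMSO serves as negative control.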

[7] = target: Hepatocyte nuclear factor 6 (Homo sapiens) (UniProt Q9UBC0); assay: ATG_HNF6_CIS: Attagene CIS-FACTORIAL HepG2 Assay for human Hepatocyte Nuclear Factor 6 (HNF6) (AID 2282952); conditions: HepG2 Attagene cis-factorial HNF6 reporter transcription; actives raise or lower the signal
Procedure, shortened: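 Readout: fluorescent reporter-transcript fragments resolved by capillary electrophoresis after RT-PCR, reflecting endogenous factor activity in transfected HepG2. Exposure 24 h. Gain or loss of signal fitted bidirectionally against DMSO.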

[8] = target: Heat shock factor protein 1 (Homo sapiens) (UniProt Q00613); assay: ATG_HSE_CIS: Attagene CIS-FACTORIAL HepG2 Assay for human Heat Shock Transcription Factor 1 (HSE) (AID 2282953); conditions: HepG2 HSE cis-reporter, Attagene RNA transcription; actives raise or lower the signal
Procedure, shortened: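 Cells were transfected with cis-element-driven reporter constructs, dosed for 24 h, then total RNA was reverse-transcribed and reporter cDNA amplified, FAM-labelled and digested with HpaI. Fragments were resolved by capillary electrophoresis; gain or loss was fitted against DMSO.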

[9] = ATG_MRE_CIS: Attagene CIS-FACTORIAL HepG2 Assay for human Metal Responsive Element (MRE) (AID 2282954); conditions: HepG2 MRE cis-reporter transcription, Attagene multiplex; actives raise or lower the signal
Procedure, shortened: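 Multiplexed cis-reporter assay in human HepG2 liver cells, 24 h incubation with test chemical. Reporter transcripts measured by RT-PCR and capillary electrophoresis; values from bidirectional curve fitting versus DMSO.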

[10] = ATG_PBREM_CIS: Attagene CIS-FACTORIAL HepG2 Assay for human Phenobarbital-responsive Enhancer Module (PBREM) (AID 2282955); conditions: HepG2 PBREM cis-reporter, Attagene multiplexed transcription; actives raise or lower the signal
Procedure, shortened: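 Fluorescence of labelled reporter cDNA fragments, resolved by capillary electrophoresis, gives mRNA induction in transfected HepG2 cells treated for 24 h; DMSO serves as negative control and baseline.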

Measured: AC50

Sequence of Hepatocyte nuclear factor 6 (Homo sapiens) (Q9UBC0 whole entry, looked up, the tested form may be a part): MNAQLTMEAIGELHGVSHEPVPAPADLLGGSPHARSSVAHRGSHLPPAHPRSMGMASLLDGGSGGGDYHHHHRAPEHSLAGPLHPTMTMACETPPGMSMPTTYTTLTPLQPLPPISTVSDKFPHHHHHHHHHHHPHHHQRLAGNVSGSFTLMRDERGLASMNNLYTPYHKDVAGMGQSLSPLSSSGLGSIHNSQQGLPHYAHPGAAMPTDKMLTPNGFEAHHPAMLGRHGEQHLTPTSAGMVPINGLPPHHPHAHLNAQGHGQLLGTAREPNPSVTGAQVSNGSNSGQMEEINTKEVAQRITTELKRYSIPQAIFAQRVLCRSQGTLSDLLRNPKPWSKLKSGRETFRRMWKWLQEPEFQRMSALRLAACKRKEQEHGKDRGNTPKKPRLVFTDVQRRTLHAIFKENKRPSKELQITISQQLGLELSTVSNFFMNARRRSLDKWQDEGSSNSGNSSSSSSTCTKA
Sequence of Heat shock factor protein 1 (Homo sapiens) (Q00613 whole entry, looked up, the tested form may be a part): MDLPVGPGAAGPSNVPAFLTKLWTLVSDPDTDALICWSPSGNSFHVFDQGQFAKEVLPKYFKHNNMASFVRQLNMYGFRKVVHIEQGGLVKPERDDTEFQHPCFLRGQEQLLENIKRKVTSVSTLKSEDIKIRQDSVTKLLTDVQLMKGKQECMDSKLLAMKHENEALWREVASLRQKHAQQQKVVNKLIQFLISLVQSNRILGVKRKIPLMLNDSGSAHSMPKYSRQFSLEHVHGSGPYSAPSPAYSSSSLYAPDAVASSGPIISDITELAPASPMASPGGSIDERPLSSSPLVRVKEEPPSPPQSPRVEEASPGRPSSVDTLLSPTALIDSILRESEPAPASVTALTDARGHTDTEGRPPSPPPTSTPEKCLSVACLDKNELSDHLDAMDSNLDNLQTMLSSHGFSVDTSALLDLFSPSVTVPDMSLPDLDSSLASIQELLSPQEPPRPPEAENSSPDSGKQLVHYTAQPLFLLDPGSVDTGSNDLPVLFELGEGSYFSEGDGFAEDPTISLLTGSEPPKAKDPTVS
Sequence of Hypoxia-inducible factor 1-alpha (Homo sapiens) (Q16665 whole entry, looked up): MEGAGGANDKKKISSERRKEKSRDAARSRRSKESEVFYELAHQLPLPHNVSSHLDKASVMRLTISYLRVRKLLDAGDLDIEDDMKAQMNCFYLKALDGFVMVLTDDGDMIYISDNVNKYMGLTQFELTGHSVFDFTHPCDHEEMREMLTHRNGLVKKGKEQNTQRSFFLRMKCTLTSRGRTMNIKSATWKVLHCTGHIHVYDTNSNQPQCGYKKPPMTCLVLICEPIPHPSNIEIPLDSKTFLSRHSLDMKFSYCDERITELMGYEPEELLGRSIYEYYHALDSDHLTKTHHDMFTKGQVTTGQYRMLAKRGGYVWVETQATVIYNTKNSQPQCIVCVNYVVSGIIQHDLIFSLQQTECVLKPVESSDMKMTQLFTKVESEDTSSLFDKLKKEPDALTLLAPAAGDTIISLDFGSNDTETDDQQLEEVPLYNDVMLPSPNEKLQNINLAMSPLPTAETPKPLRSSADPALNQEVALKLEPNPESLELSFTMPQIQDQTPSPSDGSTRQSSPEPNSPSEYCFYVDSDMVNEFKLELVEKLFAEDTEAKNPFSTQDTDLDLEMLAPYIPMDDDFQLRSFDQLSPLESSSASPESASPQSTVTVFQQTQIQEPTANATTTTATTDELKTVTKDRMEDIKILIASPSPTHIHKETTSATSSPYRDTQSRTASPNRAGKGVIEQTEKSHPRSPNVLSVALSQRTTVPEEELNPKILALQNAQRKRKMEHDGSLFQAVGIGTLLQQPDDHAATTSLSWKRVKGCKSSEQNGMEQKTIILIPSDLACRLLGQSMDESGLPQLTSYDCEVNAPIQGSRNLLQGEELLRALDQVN
Sequence of Bile acid receptor (Homo sapiens) (Q96RI1 whole entry, looked up): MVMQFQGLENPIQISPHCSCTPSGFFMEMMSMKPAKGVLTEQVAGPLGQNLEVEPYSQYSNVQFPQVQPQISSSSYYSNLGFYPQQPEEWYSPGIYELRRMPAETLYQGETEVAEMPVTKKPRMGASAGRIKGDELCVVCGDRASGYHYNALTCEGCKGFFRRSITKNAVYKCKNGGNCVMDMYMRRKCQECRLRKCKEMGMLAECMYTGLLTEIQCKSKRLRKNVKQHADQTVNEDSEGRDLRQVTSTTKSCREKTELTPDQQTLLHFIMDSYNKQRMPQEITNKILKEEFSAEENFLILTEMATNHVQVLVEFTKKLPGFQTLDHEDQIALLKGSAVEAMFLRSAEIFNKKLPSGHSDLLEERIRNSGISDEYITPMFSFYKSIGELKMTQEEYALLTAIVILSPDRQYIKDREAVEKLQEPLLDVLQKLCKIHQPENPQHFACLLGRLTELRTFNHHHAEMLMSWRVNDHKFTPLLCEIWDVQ

c1ccc2c(c1)c1cccc3ccc4cccc2c4c31
inactive: [1] | [2] | [3] | [4] | [5] | [6] | [7] | [8] | [9] | [10]

CC(C)c1ccc(C(C)C)cc1
active: [6] 100 µM
inactive: [1] | [2] | [3] | [4] | [5] | [7] | [8] | [9]

Clc1ccc(Cl)c(Cl)c1Cl
inactive: [1] | [2] | [3] | [4] | [5] | [6] | [7] | [8] | [9] | [10]

Cc1ccc2n[nH]nc2c1
inactive: [1] | [2] | [3] | [4] | [5] | [6] | [7] | [8] | [9]

Cc1ccc(C=O)cc1
inactive: [1] | [2] | [3] | [4] | [5] | [6] | [7] | [8] | [9]

CCCC(C)C=O (stereo not drawn)
inactive: [1] | [2] | [3] | [4] | [5] | [6] | [7] | [8] | [10]

COc1cccc(OC)c1
inactive: [1] | [2] | [3] | [4] | [5] | [6] | [7] | [8] | [9] | [10]

CC1(C)CCC(C)(C)c2cc(C(=O)Nc3ccc(C(=O)O)cc3)ccc21
active: [1] 4.75 µM | [3] 100 µM | [6] 55.1 µM | [8] 157 µM | [9] 74.5 µM
inactive: [2] | [4] | [5] | [7] | [10]

NCCOCCO
active: [6] 30.2 µM
inactive: [1] | [2] | [3] | [4] | [5] | [7] | [8] | [9]

CC1=CCC2C(C1)C2(C)C (stereo not drawn)
inactive: [1] | [2] | [3] | [4] | [5] | [6] | [7] | [8] | [9]

CCCCCCOC(=O)CC
inactive: [1] | [2] | [3] | [4] | [5] | [6] | [7] | [8] | [9] | [10]

CC(C)(C)C(=O)c1ccccc1
inactive: [1] | [2] | [3] | [4] | [5] | [6] | [7] | [8] | [10]
